# Source: PubChem BioAssay
# Assay: small molecules captured by biotinylated probe aFGF2 – biochemical, small-molecule microarray, fluorescence 635/667, stem cell growth factor project, primary screen (AID 1067);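 note: measures binding of biotinylated aFGF2 protein to printed compounds on slides; z-score merges feature fluorescence and signal-to-noise across triplicate slides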
# Conditions: higher = more signal
row,Structure (SMILES),composite z-score
1,COCC(=C=CC[C@@H](O)c1ccccc1OCCO)C[C@@H](O)c1ccccn1,-0.0775
2,COc1ccc([Si](C)(C)[C@H]2[C@H](CCO)O[C@@]3(C(=O)N(Cc4cccc(N5CCOC5=O)c4)c4ccccc43)[C@@H]2C)cc1,-0.034
3,COC(=O)C(CC#Cc1ccc2c(c1)[C@]1(C(=O)N2)[C@H](C(=O)N2CCc3cc(OC)c(OC)cc3C2)[C@H]2C(=O)O[C@H](c3ccccc3)[C@H](c3ccccc3)N2[C@@H]1c1ccc(O)cc1)C(=O)OC,0.0276
4,COc1ccc([Si](C)(C)[C@H]2[C@H](CCn3cc(CCO)nn3)O[C@@]3(C(=O)N(Cc4cccc(N5C(=O)c6cccc7cccc5c67)c4)c4ccccc43)[C@@H]2C)cc1,-0.105
5,C[C@H]1ON(c2ccccc2)[C@@H](c2ccccc2)[C@@H]1C(=O)N1C(=O)OC[C@@H]1c1ccccc1,-0.019
6,COc1ccc(C#Cc2ccc3c(c2)[C@]2(C(=O)N3)[C@H](C(=O)O)[C@H]3C(=O)O[C@H](c4ccccc4)[C@H](c4ccccc4)N3[C@@H]2c2ccc(OCCO)cc2)cc1,-0.0344
7,C=CCC(OC(C)=O)[C@@H]1[C@@H](N(Cc2ccc(-c3ccccc3)cc2)C(=O)Cc2ccc(OC)cc2)c2cc(OCCCO)ccc2N1C(=O)c1ccc(-c2ccccc2)cc1 (stereo not given in full),-0.0158
8,Cc1ccc(S[C@]2(C(=O)NCC(C)C)CC(=O)N(C3CCCCC3)[C@@H]2c2ccc(CO)cc2I)cc1,0.062
9,COC(=O)C(CC#Cc1ccc2c(c1)[C@]1(C(=O)N2)[C@H](c2ccc(OCCO)cc2)N2[C@H](c3ccccc3)[C@H](c3ccccc3)OC(=O)[C@H]2[C@@H]1C(=O)O)C(=O)OC,0.102
10,[N-]=[N+]=NCc1ccccc1C[C@@]1(C(=O)NCCN2CCOCC2)N=C(c2ccc(OCCCO)cc2)O[C@@H]1c1ccccc1CN=[N+]=[N-],0.105
11,C[C@]12C(=O)N(CCCO)[C@@H]3C(=O)N(c4ccc(Cl)cc4)CC=CC31O[C@@H]1/C=C\CCCOC(=O)C12 (stereo not given in full),-0.0895
12,CCCCC(O)C1C=CC2C(=O)N(Cc3ccccc3)C(=O)C2N1n1cnnc1 (stereo not given),0.0311
13,Cc1ccccc1C(O)C1C=CC2C(=O)N(C)C(=O)C2N1Nc1ccc([N+](=O)[O-])cc1[N+](=O)[O-] (stereo not given),0.084
14,COCCOC(=O)N1C(=O)[C@@]2(c3cc(C#Cc4ccc(OC)cc4)ccc31)[C@H](C(=O)N1CCc3cc(OC)c(OC)cc3C1)[C@H]1C(=O)O[C@H](c3ccccc3)[C@H](c3ccccc3)N1[C@@H]2c1ccc(OCCO)cc1,-0.0567
15,O=c1c2ccc(Br)cc2nc(-c2ccccc2)n1Cc1cccc(O)c1,-0.0774
16,Cc1ccc(S[C@]2(C(=O)NCCN3CCOCC3)CC(=O)N(C3Cc4ccccc4C3)[C@@H]2c2ccc(CO)cc2)cc1,-0.0825
17,C=CC[C@@]1(C(=O)NCCN2CCOCC2)N=C(c2ccc(OCCCO)cc2)O[C@@H]1c1ccccc1,0.0342
18,C[C@H]1NC(=O)C([C@@H](C)OCc2ccccc2)NC(=O)[C@@]23C(=O)N[C@@H](Cc4ccccc4)C2[C@H](C)[C@@]2(C)O[C@H]2C3/C=C/CC/C=C/CNC1=O (stereo not given in full),0.0304

row,Structure (SMILES),composite z-score
1,C/C=C/[C@@H](CCn1cc([C@H](O)c2ccccc2)nn1)[Si](C)(C)c1ccc(OC)cc1,-0.0462
2,CCCC=C(CCC)[C@@H](NC(=O)Cc1ccccc1)c1ccc(C(=O)OC)cc1,0.254
3,C=C(COC)/C(=C/C[C@@H](OC(=O)c1ccncc1)c1cccc(OCCO)c1)c1cc(C(=O)OC)ccc1OC,-0.0428
4,COc1cc(NN2C(C(O)c3ccc(I)cc3)C=CC3C(=O)N(C)C(=O)C32)cc(OC)c1OC (stereo not given),-0.0207
5,COCCCNC(=O)[C@@]1(Cc2ccccc2CN=[N+]=[N-])N=C(c2ccc(OCCCO)cc2)O[C@H]1c1ccccc1N=[N+]=[N-],0.0524
6,O=C(CS)NCCCCCNC(=O)[C@@H]1C[C@@H]2C(=O)N3CCC[C@H]3C(=O)N2[C@@H]1c1ccc(O)cc1,-0.0333
7,Cc1cc(C)c(C(O)C2C=CC3C(=O)N(c4ccccc4)C(=O)C3N2Nc2ccc([N+](=O)[O-])cc2)c(C)c1 (stereo not given),0.0748
8,C=C[C@H](C)[C@H](OC(=O)Nc1ccc(SC)cc1)c1ccc(O)c2ccccc12,0.0243
9,COC(=O)C(CC#Cc1ccc2c(c1)[C@]1(C(=O)N2)[C@H](C(=O)N2CCc3cc(OC)c(OC)cc3C2)[C@H]2C(=O)O[C@H](c3ccccc3)[C@H](c3ccccc3)N2[C@@H]1c1ccc(OCCO)cc1)C(=O)OC,-0.145
10,COC(=O)[C@@]1(Cc2ccc(OC)cc2)[C@H]2c3cc(C(=O)N4CCCC4)n(CCc4ccc(O)c(OC)c4)c3C[C@H]2CN1C(=O)c1ccccc1,0.0331
11,O=C1N(CCS(=O)(=O)c2ccccc2)Cc2ccccc2C[C@@]12COC(c1ccc(OCCCO)cc1)=N2,0.212
12,CC(C)C[C@H]1NC(=O)[C@H](C)NC(=O)[C@@]23C(=O)N[C@@H](Cc4ccccc4)C2[C@H](C)[C@@]2(C)O[C@H]2C3/C=C/C/C=C\CNC1=O (stereo not given in full),-0.104
13,COc1ccc([Si](C)(C)[C@H]2[C@H](CC(=O)N3CCC[C@H]3CO)O[C@@]3(C(=O)N(Cc4ccc(N5C(=O)c6cccc7cccc5c67)cc4)c4ccccc43)[C@@H]2C)cc1,-0.071
14,COc1cccc(C)c1NC(=O)O[C@H]1[C@H](OC(=O)Nc2ccccc2)[C@H](OC(=O)Nc2ccccc2)[C@@H](OC)O[C@@H]1CO,-0.0216
15,C=CCC(OC(C)=O)[C@@H]1[C@@H](N(Cc2ccc(-c3ccccc3)cc2)C(=O)c2cccc3ccccc23)c2cc(OCCCO)ccc2N1C(=O)c1ccc2ccccc2n1 (stereo not given in full),-0.102
16,O=C1O[C@H](c2ccccc2)[C@H](c2ccccc2)N2[C@H]1[C@@H](C(=O)N1CCN(c3ncccn3)CC1)[C@]1(C(=O)Nc3ccc(C#CCCO)cc31)[C@H]2c1ccc(OCCO)cc1,0.0229
17,COC(=O)[C@@]1(Cc2ccccc2N=[N+]=[N-])N=C(c2ccc(OCCCO)cc2)O[C@H]1c1ccccc1,0.0904
